Only some compounds are listed: those with a hit (about 1.5% of all), similar ones and a draw of the others.
MRP reversal = MRP-mediated drug resistance reversal | AID 602 | actives 0.04% (n = 85,000) | differential viability (reversal), % at 10 µM | H69AR cells + 2 uM doxorubicin, CellTiter-Glo, 72 h;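 active = viability drop by adding the cancer drug above about 55%, with treated viability meeting a 40% cutoff, limit read from the data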;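 note: larger differential means the compound sensitizes cells more to doxorubicin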
MRP-1 activ = activates MRP-1 | actives 0.61% (n = 140,000) | H69AR cells + doxorubicin, viability rescue, CellTiter-Glo | viability increase, % at 10 µM | AID 799;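 active = viability gain under doxorubicin at or above a set limit, the compound median plus 3 SD, cut at about 4.7% in these data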;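 note: MRP-1 overexpressing cells given doxorubicin 25 µM after compound pretreatment; 18-22 h compound pretreatment then 72 h with doxorubicin before readout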
DAT uptake mod = human DAT dopamine uptake with cocaine, either direction; Q01959; LLC-PK1 hDAT cells, [14C]-dopamine uptake with cocaine IC80; actives deviate in either direction; B-score at 10 µM; actives 1.3% (n = 110,000); AID 449768;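 active = Z score or B-score, a plate-position-corrected score, falls beyond the plate's 99.7% confidence bounds, in either direction; inactive = both scores lie inside the 99.7% bounds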
Target sequence (Q01959 whole entry, looked up): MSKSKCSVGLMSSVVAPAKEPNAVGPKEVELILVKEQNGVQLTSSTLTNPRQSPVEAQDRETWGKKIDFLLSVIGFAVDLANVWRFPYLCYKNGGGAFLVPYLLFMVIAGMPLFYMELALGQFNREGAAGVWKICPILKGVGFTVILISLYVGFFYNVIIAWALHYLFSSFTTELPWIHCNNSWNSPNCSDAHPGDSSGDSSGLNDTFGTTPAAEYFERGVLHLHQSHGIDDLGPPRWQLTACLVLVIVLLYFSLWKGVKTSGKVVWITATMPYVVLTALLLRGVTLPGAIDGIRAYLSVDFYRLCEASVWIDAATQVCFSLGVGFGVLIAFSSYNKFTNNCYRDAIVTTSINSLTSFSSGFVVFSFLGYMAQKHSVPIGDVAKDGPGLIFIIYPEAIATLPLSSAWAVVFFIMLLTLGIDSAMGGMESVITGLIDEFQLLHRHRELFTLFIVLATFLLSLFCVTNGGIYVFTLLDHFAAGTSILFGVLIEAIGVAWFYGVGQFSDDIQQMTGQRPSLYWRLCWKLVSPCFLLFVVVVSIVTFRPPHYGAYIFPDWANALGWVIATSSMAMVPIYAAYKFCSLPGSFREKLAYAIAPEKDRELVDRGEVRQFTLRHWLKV
Hits are given with their value; i = inactive; nt = no result given.

SMILES	MRP reversal	MRP-1 activ	DAT uptake mod
CC(=O)NN1C(=O)/C(=C\c2ccccc2)SC1=S	nt	i	i
Cc1c(Cl)c([N+](=O)[O-])nn1CC(=O)NC(C)C1CC2CCC1C2 (centres undefined)	nt	i	i
CC(N=C(NC#N)Nc1ccncc1)C(C)(C)C (centres undefined)	nt	i	i
O=C(CCN1CCCCC1)c1ccc2c(c1)OCCO2	i	i	4.8
CN(CC(=O)NC1CCCc2ccccc21)S(=O)(=O)c1cccs1 (centres undefined)	nt	i	nt
Cc1oc(CC(C)C)cc1C(=O)Nc1cccc2ccccc12	i	i	-6.9
CCc1cc2c3c(c1)C1(C(=O)N3C(C)(C)CC2C)C(C#N)=C(N)N2C(=C1C#N)Nc1ccccc12 (centres undefined)	nt	i	nt
CC1CCN(CC(=O)Nc2cccc([N+](=O)[O-])c2)CC1	nt	i	-2.77
O=C1CC(O)(C(F)F)Oc2ccc3ccccc3c21 (centres undefined)	i	i	i
O=C1CC(O)(C(F)(F)F)Oc2c1ccc1ccccc21 (centres undefined)	i	i	-3.5
Nc1c(Cl)cc(-c2csc(NC(CO)c3nc4ccccc4n3CCOCCO)n2)cc1Cl (centres undefined)	nt	nt	i
CCN(CC)S(=O)(=O)c1cccc(C(=O)Nc2cc(C)cc(C)c2)c1	i	i	i
O=c1c2ccccc2sc2ccc(C#CC3(O)CCCCC3)cc12	nt	nt	i
O=C(N/N=C/c1cccc(OCC(=O)N2CCCC2)c1)C(=O)Nc1ccccc1F	nt	i	nt
N#CC1(C#N)CC(C=O)=C(N)C1(C#N)CC(=O)c1ccc(F)cc1 (centres undefined)	i	i	-2.2
Cc1ccc(OCc2nnc(SCc3nc4ccccc4[nH]3)n2Cc2ccco2)cc1	i	i	i
O=C(Nc1ccc(Oc2cccc3ccccc23)cc1)c1ccco1	i	i	2.4
Cc1cc(C)cc(SCc2noc(C(=O)NCCC(C)C)c2C(=O)NCCC(C)C)c1	nt	nt	i
Cc1ccc2nc(N/N=C/c3ccccc3C#N)nc(-c3ccccc3)c2c1	nt	i	3.1
CCCCNC(=O)c1c(N)n(/N=C/c2ccccn2)c2nc3ccccc3nc12	nt	i	i
OC(CNCCC1C=Nc2ccccc21)Cn1c2ccc(Cl)cc2c2cc(Cl)ccc21 (centres undefined)	nt	i	nt
COc1cc(OC)cc(C(=O)Nc2nc3ccccc3[nH]2)c1	i	i	i
O=C(CSc1nnc(C2CC2)n1Cc1ccccc1)N1CCN(S(=O)(=O)c2ccccc2)CC1	i	i	-7.4
CNC[C@H](O)c1ccc(O)c(O)c1	nt	7.1	i
CN(CC(=O)Nc1ccc(Cl)cc1)c1ccc(S(=O)(=O)N2CCCCC2)cc1[N+](=O)[O-]	nt	i	nt
SMILES	MRP reversal	MRP-1 activ	DAT uptake mod
CC(=O)c1ccc(N2CCN(c3ncc(C(F)(F)F)cc3Cl)CC2)cc1	i	i	i
O=C(NCCSCc1ccc(Cl)cc1Cl)c1ccc(CN2CCOCC2)cc1	nt	i	3.2
Cc1csc(Sc2ccc([N+](=O)[O-])cc2C(=O)OCC(=O)NC2CCCC(C)C2C)n1 (centres undefined)	i	i	i
CCN(CC)c1ccc2cc(S(=O)(=O)c3ccc(C)cc3)c(=O)oc2c1	nt	i	nt
O=S(=O)(NCc1cc(-c2ccccc2)no1)c1ccc(Cl)cc1	nt	i	i
COc1ccc2[nH]c3c(NCCCN4CCCC4=O)ncnc3c2c1	i	i	2.9
CCNc1oc(-c2ccc(OC)cc2)nc1S(=O)(=O)c1ccc(Br)cc1	i	i	i
Nc1cc(N)nc(SCc2nnnn2-c2ccc(Cl)cc2)n1	nt	i	nt
Cc1ccc(/C=C2\SC(=S)N(CCC(=O)NNS(=O)(=O)c3ccc(C)cc3)C2=O)cc1	nt	5.7	nt
COc1cc(C2C(C(=O)c3ccco3)=C(O)C(=O)N2CCc2ccccc2)ccc1O (centres undefined)	i	i	-3.3
Cc1nnc(NC(=O)C2COc3ccccc3O2)s1 (centres undefined)	i	i	i
Cc1cccc(C)c1N(CC(=O)N/N=C/c1cc(Br)c(C)o1)S(C)(=O)=O	nt	i	nt
N#Cc1ccc(C(=O)NCC(c2ccco2)N2CCCC2)cc1 (centres undefined)	i	i	i
CN(C#N)c1nc(Cl)nc(Nc2cccc(Cl)c2)n1	nt	i	nt
Cc1ccc(NC(=O)c2ccc(OC(=O)C(C)Oc3ccc(Cl)cc3C)cc2)cc1 (centres undefined)	nt	i	nt
C#CCNC(=O)C1=C[C@H](c2cn(C(C)=O)c3ccccc23)C[C@H](OCc2ccc(CO)cc2)O1	nt	nt	i
CC(C)(C)[C@H]1C=C(C(=O)N2CCN(Cc3ccc4c(c3)OCO4)CC2)O[C@@H](OCc2ccc(CO)cc2)C1	nt	nt	i
COCCn1c(SCc2nc(N)nc(Nc3ccccc3C)n2)nc2ccccc2c1=O	i	i	i
Cc1cc(C)nc(NN2C(=O)/C(=C/c3ccccc3)SC2=S)n1	nt	9.7	i
COc1ccccc1Nc1nc(N)nc(CN2CCN(Cc3ccccc3)CC2)n1	i	i	i
O=C(COC(=O)c1oc2ccccc2c1COc1ccccc1)NCCN1C(=O)CSC1=O	nt	i	nt
Cc1cc(NC(=O)CN2C(=O)NC3(CCC(C)CC3)C2=O)no1 (centres undefined)	nt	i	nt
COc1cc(OC)cc(-c2nnc(SCC(=O)NCc3cccs3)o2)c1	nt	i	i
COc1ccc(CCN2C(=O)C(O)=C(C(=O)c3ccco3)C2c2cccs2)cc1OC (centres undefined)	i	i	-3.3
O=C(c1ccc([N+](=O)[O-])cc1)N(Cc1ccc(Cl)cc1Cl)N1C(=O)CCCC1=O	i	i	i
SMILES	MRP reversal	MRP-1 activ	DAT uptake mod
CCOc1ccccc1NC(=S)N1CCC(c2nc3ccccc3o2)CC1	nt	i	nt
CCCN1CCCc2cc(CN)ccc21	i	i	-2.38
CCOc1ccc(OCC)c(NC(=O)CSc2nc3c(c(=O)n(C)c(=O)n3C)n2C(C)C)c1	i	i	3
N#CC(C#N)=NNc1ccc(S(=O)(=O)N2CCCC2)cc1	nt	5.1	nt
Cc1c(C(=O)N2CCC(C)CC2)sc2ncnc(N3CCN(c4ccccc4)CC3)c12	nt	i	nt
CC1CCCCN1C(=O)c1ccc(C(=O)N2CCCCC2C)cc1 (centres undefined)	i	i	i
CCOc1ccccc1NC(=O)c1cc(CC(C)C)oc1C	i	i	i
C#CCn1c(S(=O)(=O)Cc2ccc(F)cc2)nc(-c2ccccc2)c1-c1ccccc1	nt	i	i
CCC(=O)NC(=S)Nc1ccc(Cl)cn1	nt	i	2.2
Cc1ccc(C=Nc2ccccc2C(N)=O)o1	nt	i	nt
CC(=O)c1ccc(N2CCN(c3ccc(C(F)(F)F)cn3)CC2)cc1	nt	7.8	nt
O=c1c(Cl)nc2cc(Cl)ccc2n1CCNc1ncc(C(F)(F)F)cc1Cl	nt	i	i
CCOc1ccc(OCC)c(NC(=O)CSc2nc3c(c(=O)n(C)c(=O)n3C)n2C)c1	i	nt	nt
CCCCOc1ccc(-c2c(C#N)c(N)nc(SCC(N)=O)c2C#N)cc1	i	i	-2.3
COc1ccc(CCNC(=O)c2sc3ccccc3c2Cl)cc1OC	nt	i	nt
O=C1N[C@@H](Cc2cn(S(=O)(=O)c3ccccc3)c3ccccc23)C(=O)N[C@H]1Cc1ccccc1	nt	nt	i
CC[C@H](C)[C@@H](C(=O)N1CCNCC1)n1cc([C@@H](N)CC(C)C)nn1	nt	nt	i
COc1ccc(OC)c(-c2cc(C(=O)Nc3sc4c(c3C#N)CCC(C)C4)c3ccccc3n2)c1 (centres undefined)	nt	i	i
S=C(Nc1ccccc1)N1CCCCCC1	nt	i	-8.4
CN1CCC/C1=C/C=C1\SC(=S)NC1=O	nt	i	nt
COc1cc(OC)cc(-c2nnc(SCC(=O)Nc3cc(C)on3)o2)c1	64	nt	nt
O=C(Nc1ccc(F)cc1F)c1cc2ncc(Br)cn2n1	i	i	i

High-throughput results: PubChem, several laboratories
